CYP2C19 inhib: inhibitors of human CYP2C19. P33261. CYP2C19 Supersomes, luciferin-H EGE luminescence, 30 min. inhibition, % at 5 µM. 96,000 compounds, 21% hits. AID 778;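 active means CYP2C19 inhibition above a set limit at 5 µM in the primary screen, cut at about 50% in these data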;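 further: plate controls were negative control wells for no effect and 2.5 mM tranylcypromine positive control for full effect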
CYP2C9 inh: human CYP2C9 inhibition | P11712 | CYP2C9 Supersomes, luciferin-H conversion, luminescence | inhibition, % at 5 µM | 96,000 compounds, 20% hits;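 active means blocking of liver enzyme CYP2C9 beyond about 50% at 5 µM, limit read from the data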
Target sequence (P11712 whole entry, looked up): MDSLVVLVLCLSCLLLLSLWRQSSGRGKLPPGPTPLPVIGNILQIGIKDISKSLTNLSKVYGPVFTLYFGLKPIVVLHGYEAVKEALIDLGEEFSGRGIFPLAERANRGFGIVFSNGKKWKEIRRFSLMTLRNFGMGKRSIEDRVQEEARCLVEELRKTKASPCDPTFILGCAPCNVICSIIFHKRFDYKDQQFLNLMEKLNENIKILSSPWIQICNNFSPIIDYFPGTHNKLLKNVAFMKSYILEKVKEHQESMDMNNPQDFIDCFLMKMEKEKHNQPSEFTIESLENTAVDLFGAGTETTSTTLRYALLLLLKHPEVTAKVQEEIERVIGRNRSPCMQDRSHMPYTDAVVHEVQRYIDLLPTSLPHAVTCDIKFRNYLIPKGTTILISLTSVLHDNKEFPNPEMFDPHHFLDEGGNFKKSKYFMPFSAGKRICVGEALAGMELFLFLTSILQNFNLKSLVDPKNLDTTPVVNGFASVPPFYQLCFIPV
hDAT+cocaine: modulates human dopamine transporter uptake under cocaine; Q01959; LLC-PK1 hDAT cells, [14C]-dopamine uptake with cocaine IC80; actives deviate in either direction; B-score at 10 µM; 110,000 compounds, 1.3% hits;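 active means Z score or B-score, a plate-position-corrected score, falls beyond the plate's 99.7% confidence bounds, in either direction; inactive means both scores lie inside the 99.7% bounds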;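 further: scored against the spread of the other compound wells on the same plate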
CYP2C19 activ: cytochrome P450 2C19 (human) activation; activation factor at 5 µM; recombinant CYP2C19, luciferin-H EGE luminescence; stronger effect = higher value; 0 = fully inhibited enzyme, 1 = untreated enzyme; 96,000 tested, under 10 active;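 active means activation factor of at least 2 at 5 µM in the primary screen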;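 further: 0 = wells with 2.5 mM tranylcypromine and 1 = vehicle-only wells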
CYP2C9 activ: CYP2C9 (human) activation; 96,000 compounds, 1.4% hits; activation factor at 5 µM; P11712; recombinant CYP2C9, luciferin-H conversion, luminescence; stronger effect = higher value; factor 1 = untreated enzyme, 0 = blocked;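 active means activation factor of 2 or more for CYP2C9 at a 5 µM dose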;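 further: 0 = sulfaphenazole-blocked wells and 1 = vehicle-only wells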
D1 mod: D1 dopamine receptor (human) allosteric modulation. 58,000 compounds, 5.9% hits. AID 641. B-score at 10 µM. P21728. HEK293 D1, CRE-luciferase, dopamine EC30 potentiation; actives deviate in either direction;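 active means luminescence count or its row- and column-corrected plate score outside the 99.7% band of the plate's sample wells, on either side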
* hit, by the source's call; nt = not tested or not shown. Shown are actives, neighbours in structure and some others; about 28% of the full set was active somewhere.

SMILES | CYP2C19 inhib | CYP2C9 inh | hDAT+cocaine | CYP2C19 activ | CYP2C9 activ | D1 mod
Cc1ccc(-n2ccnc2SCC(=O)N(CC(C)C)C2CCS(=O)(=O)C2)c(C)c1 (stereo not given) | 32 | 14 | 0.0096 | 0.7 | 0.9 | -0.18
N#Cc1c(-c2ccco2)cc(C2CC2)nc1N | 63* | -34 | 0.27 | 0.4 | 1.3 | nt
Cc1cccc(NC(=O)CSc2nnc(-c3ccc(S(=O)(=O)N4CCOCC4)cc3)n2C)c1 | 99* | 52* | 0.56 | 0 | 0.5 | -0.93
COc1cc(-c2nc3cnccc3n2C)cc(OC)c1OC | -6 | 2 | 0.88 | 1.1 | 1 | -0.4
COc1ccc(CCN(Cc2nc3ccccc3c(=O)[nH]2)C(=O)c2ccco2)cc1 | 44 | 57* | 1.6 | 0.6 | 0.4 | -0.28
O=[N+]([O-])c1ccc(Sc2n[nH]c(-c3ccc(Cl)cc3Cl)n2)nc1 | 14 | 9 | -0.26 | 0.9 | 0.9 | nt
O=C1c2ccccc2NC(c2ccc3c(c2)OCCO3)N1c1ccc2c(c1)OCCO2 (stereo not given) | 79* | 94* | 1.1 | 0.2 | 0.1 | -2.6
Cc1ccc(C(=O)c2ccc(N3CCOCC3)c(F)c2)cc1 | nt | nt | 4.5* | nt | nt | nt
CC1=NN(c2nc(-c3ccc(Cl)cc3)cs2)C(=O)C1 | -8 | 60* | 2.4 | 1.1 | 0.4 | nt
CC(=O)OC1COC(N2CCc3cc(Br)c([N+](=O)[O-])cc32)C(OC(C)=O)C1OC(C)=O (stereo not given) | 88* | 94* | 0.17 | 0.1 | 0.1 | nt
CC(C)c1cc(C(=O)Nc2sc3c(c2C#N)CCC3)no1 | -5 | 10 | -0.34 | 1.1 | 0.9 | -0.43
Cc1nn(C(=O)c2cccs2)c(N)c1-c1ccccc1 | 7 | 21 | -0.47 | 0.9 | 0.8 | -0.81
COc1cc(OC)c(NC2c3ccccc3C(=O)N2c2cc(C)ccn2)cc1Cl (stereo not given) | nt | nt | -0.0056 | nt | nt | 0.022
COc1ccccc1NC(=O)Nc1ccc2c(c1)OCCO2 | 82* | 54* | nt | 0.2 | 0.5 | -0.92
COc1cccc(NC=C2C(=O)OC3(CCCCC3)OC2=O)c1 | 6 | 0 | -0.17 | 0.9 | 1 | -0.15
CCOC(=O)N1CCC(N2CCN(S(=O)(=O)c3ccc(NC(C)=O)cc3)CC2)CC1 | 4 | 14 | 0.046 | 1 | 0.9 | -0.38
Cc1ccc(CNS(=O)(=O)N(C)C)cc1 | 62* | 12 | -0.72 | 0.4 | 0.9 | nt
O=S(=O)(NC1CCCCC1)c1cccc(-c2nnc(-c3ccccc3)o2)c1 | 29 | 84* | 0.5 | 0.7 | 0.2 | -0.23
COc1ccc2cc(/C=N/NC(=O)CSCc3ccc([N+](=O)[O-])cc3)c(Cl)nc2c1 | 12 | 3 | 0.037 | 0.9 | 1 | nt
CC(=O)Nc1ccc(C(=O)OCC(=O)c2ccc(C)c([N+](=O)[O-])c2)cc1 | 30 | 51* | 0.1 | 0.7 | 0.5 | nt
O=C(COC(=O)c1ccncc1)Nc1cc(Cl)ccc1Cl | 66* | 90* | -0.45 | 0.3 | 0.1 | nt
CCn1c(SCc2ccc(Cl)cc2)nnc1-c1ccccc1 | nt | nt | 0.76 | nt | nt | nt
CN(C)c1ccc(-c2nn3c(-c4ccncc4)nnc3s2)cc1 | nt | nt | nt | nt | nt | 2.5
COC(=O)c1c(C(=O)OC)c(-c2ccc(C)cc2)n2c1CS(=O)C2 (stereo not given) | 30 | 34 | 0.59 | 0.7 | 0.7 | nt
CCOC(=O)N1CCN(C(=O)C(c2ccccc2)c2ccccc2)CC1 | 40 | 49 | 0.42 | 0.6 | 0.5 | -0.045
SMILES | CYP2C19 inhib | CYP2C9 inh | hDAT+cocaine | CYP2C19 activ | CYP2C9 activ | D1 mod
O=C(Nc1ccccc1Cl)N1CCN(c2ccccn2)CC1 | nt | nt | 0.69 | nt | nt | nt
CN(C)C=Nc1ncc2c([nH]c3ccccc32)c1C#N | 63* | 50 | 0.89 | 0.4 | 0.5 | -1.1
Cc1cccc(/C=C2\CS/C(=C\c3cccc(C)c3)C2=O)c1 | 1 | -28 | -0.56 | 1 | 1.3 | nt
COc1ccc(N(CC(=O)NCC2CCCO2)S(=O)(=O)c2ccc(C)cc2)cc1OC (stereo not given) | -24 | 55* | 0.8 | 1.2 | 0.4 | nt
COc1ccccc1NC(=O)CN1CCC(n2c(C)nc3cc(F)ccc32)CC1 | 37 | 3 | 2.5 | 0.6 | 1 | 0.6
CCC(CC)COC(=O)C(C#N)c1nc2ccccc2nc1N1CCOCC1 (stereo not given) | 56* | 48 | -0.023 | 0.4 | 0.5 | 1
O=C(CN(Cc1cccs1)C(=O)CNS(=O)(=O)c1ccc(Cl)cc1)NCc1ccco1 | 38 | 28 | -0.47 | 0.6 | 0.7 | nt
CN(C)C(=O)CSCc1c(Cl)cccc1Cl | -3 | -9 | -0.61 | 1 | 1.1 | nt
Cc1ccc(C(=O)COC(=O)C2CC(=O)N(c3nc(-c4ccccc4)cs3)C2)cc1 (stereo not given) | 71* | 79* | 0.6 | 0.3 | 0.2 | nt
CC(C)(C)N(Cc1ccccc1)C(=O)CSc1nnc(CNc2ccc(F)cc2)o1 | 17 | 24 | 0.42 | 0.8 | 0.8 | -0.11
CCCn1c(SCC(=O)NCCc2ccc(Cl)cc2Cl)n[nH]c1=O | 27 | 35 | 3.4* | 0.7 | 0.6 | 0.17
CCOC(=O)C1CCCN(C(=O)c2cc3c(-c4cccc(OC)c4)nn(C)c3s2)C1 (stereo not given) | 37 | 68* | -0.24 | 0.6 | 0.3 | 2.6
COc1ccc(N(Cc2cc(=O)[nH]c3ccccc23)C(=O)c2ccco2)cc1 | 5 | 63* | 0.76 | 0.9 | 0.4 | 0.44
C=C(c1ccc(O)cc1)c1ccc(O)cc1 | 96* | 98* | -0.13 | 0 | 0 | -0.46
CN(C)c1nc(NCc2ccccc2)nc(N/N=C/c2ccc(Cl)cc2Cl)n1 | 8 | 14 | nt | 0.9 | 0.9 | nt
O=C(c1cnc(N2CCN(c3ncccn3)CC2)c2ccccc12)N1CCN(c2ccccn2)CC1 | 68* | 80* | 0.048 | 0.3 | 0.2 | -1.5
CC(C)OC(=O)c1nnc(Cc2ccc(F)cc2)o1 | 89* | 2 | -1.2 | 0.1 | 1 | 0.041
CC/C(=C\C(=O)c1cccnc1)Nc1ccc(C)c(C)c1 | 71* | 58* | 1.2 | 0.3 | 0.4 | 0.039
O=C(NCC(=O)N(Cc1cccs1)C(C(=O)NC1CCCC1)c1ccco1)c1cccs1 (stereo not given) | 87* | 89* | 0.019 | 0.1 | 0.1 | -1.9
CCC(C)NCCCCOc1ccc(C)cc1[N+](=O)[O-] (stereo not given) | -8 | 2 | 0.012 | 1.1 | 1 | nt
COc1ccc(C2CCCN2C(=O)Nc2ccc(Cl)cc2)cc1OC (stereo not given) | 73* | 49 | 0.3 | 0.3 | 0.5 | nt
COC(=O)c1ccccc1OCC(=O)NC1CCCCC1 | 64* | 49 | -1.3 | 0.4 | 0.5 | -0.27
Fc1ccc(CSc2nnc(-c3cccs3)o2)cc1 | 78* | 72* | -0.21 | 0.2 | 0.3 | -0.17
CCCCN1CC(C(=O)NC2CCCCC2)CC1=O (stereo not given) | -13 | -20 | 0.5 | 1.1 | 1.2 | -0.39
COc1ccc(CCNC(=O)c2n[nH]c(=O)c3ccccc23)cc1 | -2 | 5 | -0.45 | 1 | 1 | nt
Cc1ccc(-c2nn3c(-c4ccco4)nnc3c3ccccc23)cc1S(=O)(=O)N1CCOCC1 | 6 | 17 | nt | 0.9 | 0.8 | -1.7
CCOC(=O)c1nnn(-c2nonc2N)c1COc1c(C=O)cccc1OC | 14 | 71* | -1.1 | 0.9 | 0.3 | nt
Cc1ccc(CN2C(=O)C3CCCN3c3ccc(S(=O)(=O)N4CCOCC4)cc32)cc1 (stereo not given) | 10 | 43 | -0.66 | 0.9 | 0.6 | nt
CC(C)CCSc1nc2c(c(=O)[nH]c(=O)n2C)n1CCCc1ccccc1 | -7 | 6 | -0.95 | 1.1 | 0.9 | 3.3
CCOc1nc(SCCOc2ccccc2)nc(N(C)C)n1 | 43 | 10 | -0.74 | 0.6 | 0.9 | 0.39

Screening results from PubChem.
